In all, about 5,500 compounds went through this assay and about 2,000 (36%) were called active. Another 18% or so got no clear call; they are omitted. Rule as the data show it: active = normalized growth mostly below about 0.91 (no sharp cut-off); inconclusive = no clear call, values can overlap the other calls; inactive = mostly above about 0.92. The list shows a part of the results.
Test: chemical genetic growth profiling, strain panel (AID 1159580);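 also: tested at 20 µM; growth read once vehicle control cultures reached saturation at 30 °C; 1 = growth at the plate median or of vehicle wells; lower values mean less growth of the strain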
Settings: growth OD

Measured: normalized growth

COc1ccc(C[C@H](N)C(=O)N[C@@H]2[C@@H](CO)OC(n3cnc4c(N(C)C)ncnc43)[C@@H]2O)cc1 (some centres not stated)
inactive: S. cerevisiae deletion strains, locus YJR075W, strain HOC1, hits give low values 0.997 | S. cerevisiae deletion strains, locus YKL009W, strain mrt4, hits give low values 1.03 | S. cerevisiae deletion strains, locus YKL068W, hits give low values 1.02 | S. cerevisiae deletion strains, locus YKL085W, strain MDH1 (second series), hits give low values 1.01 | S. cerevisiae deletion strains, locus YKL085W, strain MDH1, hits give low values 1.01 | S. cerevisiae deletion strains, locus YKL160W, strain elf1, hits give low values 0.993 | S. cerevisiae deletion strains, locus YKL190W, strain CNB1, hits give low values 1 | S. cerevisiae deletion strains, locus YKR001C, strain vps1, hits give low values 1.02 | S. cerevisiae deletion strains, locus YKR026C, strain gcn3, hits give low values 1 | S. cerevisiae deletion strains, locus YKR091W, strain srl3, hits give low values 1.02 | S. cerevisiae deletion strains, locus YLL001W, strain dnm1, hits give low values 0.961 | S. cerevisiae deletion strains, locus YLL026W, hits give low values 0.987 | S. cerevisiae deletion strains, locus YLL041C, strain sdh2, hits give low values 1 | S. cerevisiae deletion strains, locus YLR027C, strain aat2, hits give low values 0.997 | S. cerevisiae deletion strains, locus YLR039C, strain RIC1, hits give low values 1.04 | S. cerevisiae deletion strains, locus YLR058C, strain SHM2, hits give low values 1.01 | S. cerevisiae deletion strains, locus YLR102C, strain apc9, hits give low values 1.01 | S. cerevisiae deletion strains, locus YLR113W, strain HOG1, hits give low values 0.989 | S. cerevisiae deletion strains, locus YLR221C, strain rsa3, hits give low values 0.991 | S. cerevisiae deletion strains, locus YLR258W, strain gsy2, hits give low values 1 | S. cerevisiae deletion strains, locus YLR262C, strain YPT6 (second series), hits give low values 1.01 | S. cerevisiae deletion strains, locus YLR262C, strain YPT6, hits give low values 1.04 | S. cerevisiae deletion strains, locus YLR268W, strain sec22, hits give low values 1.01 | S. cerevisiae deletion strains, locus YLR320W, strain mms22, hits give low values 1 | S. cerevisiae deletion strains, locus YLR330W, strain CHS5, hits give low values 1.01 | S. cerevisiae deletion strains, locus YLR342W, strain FKS1 (second series), hits give low values 0.992 | S. cerevisiae deletion strains, locus YLR342W, strain FKS1, hits give low values 0.996 | S. cerevisiae deletion strains, locus YLR357W, strain rsc2, hits give low values 1.01 | S. cerevisiae deletion strains, locus YLR370C, strain arc18, hits give low values 0.985 | S. cerevisiae deletion strains, locus YLR371W, strain rom2, hits give low values 1.02 | S. cerevisiae deletion strains, locus YLR384C, strain iki3, hits give low values 0.979 | S. cerevisiae deletion strains, locus YLR418C, strain cdc73, hits give low values 0.988 | S. cerevisiae deletion strains, locus YML016C, strain PPZ1, hits give low values 1.01 | S. cerevisiae deletion strains, locus YML032C, strain rad52, hits give low values 1.03 | S. cerevisiae deletion strains, locus YML120C, strain ndi1, hits give low values 0.996 | S. cerevisiae deletion strains, locus YML124C, strain tub3, hits give low values 1.02 | S. cerevisiae deletion strains, locus YMR058W, strain fet3, hits give low values 1 | S. cerevisiae deletion strains, locus YMR078C, strain ctf18, hits give low values 1.02 | S. cerevisiae deletion strains, locus YMR125W, strain sto1, hits give low values 1.01 | S. cerevisiae deletion strains, locus YMR129W, hits give low values 0.995 | S. cerevisiae deletion strains, locus YMR205C, strain PFK2, hits give low values 1 | S. cerevisiae deletion strains, locus YMR223W, strain ubp8, hits give low values 1.03 | S. cerevisiae deletion strains, locus YMR231W, strain pep5, hits give low values 0.987 | S. cerevisiae deletion strains, locus YMR263W, strain SAP30, hits give low values 1 | S. cerevisiae deletion strains, locus YMR307W, strain GAS1, hits give low values 1.06 | S. cerevisiae deletion strains, locus YNL067W, strain RPL9B, hits give low values 1 | S. cerevisiae deletion strains, locus YNL071W, strain lat1, hits give low values 1.01 | S. cerevisiae deletion strains, locus YNL128W, strain TEP1, hits give low values 1.01 | S. cerevisiae deletion strains, locus YNL153C, strain GIM3, hits give low values 0.988 | S. cerevisiae deletion strains, locus YNL183C, strain NPR1, hits give low values 0.935 | S. cerevisiae deletion strains, locus YNL209W, strain ssb2, hits give low values 0.996 | S. cerevisiae deletion strains, locus YNL233W, strain BNI4, hits give low values 1 | S. cerevisiae deletion strains, locus YNL248C, strain rpa49, hits give low values 1.01 | S. cerevisiae deletion strains, locus YNL250W, strain rad50, hits give low values 1.04 | S. cerevisiae deletion strains, locus YNL271C, strain bni1, hits give low values 1.01 | S. cerevisiae deletion strains, locus YNL298W, strain CLA4, hits give low values 1.01 | S. cerevisiae deletion strains, locus YNL307C, strain MCK1, hits give low values 1.04 | S. cerevisiae deletion strains, locus YNL322C, strain KRE1 (second series), hits give low values 0.994 | S. cerevisiae deletion strains, locus YNL322C, strain KRE1, hits give low values 1.01 | S. cerevisiae deletion strains, locus YNR049C, strain mso1, hits give low values 0.987 | S. cerevisiae deletion strains, locus YNR052C, strain pop2, hits give low values 1.02 | S. cerevisiae deletion strains, locus YOL006C, strain TOP1, hits give low values 1.02 | S. cerevisiae deletion strains, locus YOL012C, strain htz1 0.862 | S. cerevisiae deletion strains, locus YOL147C, strain pex11, hits give low values 1.02 | S. cerevisiae deletion strains, locus YOR001W, strain rrp6, hits give low values 0.988 | S. cerevisiae deletion strains, locus YOR061W, strain CKA2, hits give low values 1.01 | S. cerevisiae deletion strains, locus YOR069W, strain VPS5, hits give low values 0.996 | S. cerevisiae deletion strains, locus YOR070C, strain gyp1, hits give low values 0.984 | S. cerevisiae deletion strains, locus YOR080W, strain dia2, hits give low values 0.992 | S. cerevisiae deletion strains, locus YOR083W, strain WHI5, hits give low values 1.02 | S. cerevisiae deletion strains, locus YOR106W, strain vam3, hits give low values 0.984 | S. cerevisiae deletion strains, locus YOR136W, strain idh2, hits give low values 1.02 | S. cerevisiae deletion strains, locus YOR144C, strain elg1, hits give low values 1.01 | S. cerevisiae deletion strains, locus YOR184W, strain ser1, hits give low values 1.04 | S. cerevisiae deletion strains, locus YOR231W, strain MKK1, hits give low values 0.961 | S. cerevisiae deletion strains, locus YOR265W, strain rbl2, hits give low values 0.991 | S. cerevisiae deletion strains, locus YOR270C, strain vph1, hits give low values 0.993 | S. cerevisiae deletion strains, locus YOR290C, strain snf2, hits give low values 1 | S. cerevisiae deletion strains, locus YOR316C, strain cot1, hits give low values 1.02 | S. cerevisiae deletion strains, locus YPL051W, strain arl3, hits give low values 0.976 | S. cerevisiae deletion strains, locus YPL055C, strain LGE1, hits give low values 1 | S. cerevisiae deletion strains, locus YPL078C, strain atp4, hits give low values 0.972 | S. cerevisiae deletion strains, locus YPL106C, strain sse1, hits give low values 0.996 | S. cerevisiae deletion strains, locus YPL240C, strain hsp82, hits give low values 0.986 | S. cerevisiae deletion strains, locus YPL241C, strain CIN2, hits give low values 1 | S. cerevisiae deletion strains, locus YPL256C, strain CLN2, hits give low values 0.965 | S. cerevisiae deletion strains, locus YPR119W, strain clb2, hits give low values 1.01 | S. cerevisiae deletion strains, locus YPR141C, strain kar3, hits give low values 1.03 | S. cerevisiae deletion strains, locus YPR163C, strain tif3, hits give low values 1.02 | S. cerevisiae deletion strains, locus YPR167C, strain met16, hits give low values 1.02 | S. cerevisiae deletion strains, strain wtn01, hits give low values 0.986 | S. cerevisiae strains, strain wild type, hits give low values 1.01
